# The source made the active and inactive calls. Rule for the calls: active = hit-call score of the fitted dose curve at least 0.9, where 1 is the maximum; inactive = score below 0.9.
# Legend:
# [1] = ATG_CRE_CIS: Attagene CIS-FACTORIAL HepG2 Assay for human cAMP Responsive Element (CRE) binding protein 3 (AID 2282926); conditions: HepG2 CRE cis-reporter, Attagene multiplexed mRNA; actives raise or lower the signal
# In short: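 Human liver HepG2, transient MRTU transfection, 24 h compound exposure. Total RNA → oligo(dT) RT → PCR → 6-FAM primer extension → HpaI cut → CE. Activity called both directions vs DMSO.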
# [2] = molecular target: CCAAT/enhancer-binding protein beta (Homo sapiens) (UniProt P17676); assay: ATG_C_EBP_CIS: Attagene CIS-FACTORIAL HepG2 Assay for human CCAAT/Enhancer Binding Protein (C/EBP) beta (AID 2282927); conditions: HepG2 Attagene cis-factorial transcription factor reporter; actives raise or lower the signal
# In short: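 Following a 24 h incubation with test chemical, transfected HepG2 cells yielded RNA whose reporter transcripts were quantified by RT-PCR and fluorescent capillary electrophoresis, with DMSO serving as baseline for bidirectional fitting.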
# [3] = ATG_CMV_CIS: Attagene CIS-FACTORIAL HepG2 Assay for human CMV (Internal Marker) (AID 2282928); conditions: HepG2 CMV promoter reporter, transcription factor profiling; actives raise or lower the signal;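 note: endpoint acts as a background internal control marker rather than a target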
# In short: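 HepG2 cells transiently transfected with multiple cis-regulated reporter units; 24 h compound exposure. Reporter mRNA quantified by RT-PCR, 6-FAM primer-extension labeling, HpaI digestion and capillary electrophoresis; bidirectional fitting against DMSO baseline.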
# [4] = ATG_DR4_LXR_CIS: Attagene CIS-FACTORIAL HepG2 Assay for human Liver X Receptor (LXR), DR4 submotif (AID 2282929); conditions: HepG2 Attagene DR4 cis-reporter, mRNA transcription; actives raise or lower the signal
# In short: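 Cells were transfected with multiple reporter transcription units, exposed to chemicals for 24 hours, then lysed for RNA. Reporter mRNA induction was measured by RT-PCR with capillary electrophoresis detection and fitted in both directions relative to DMSO.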
# [5] = molecular target: Aryl hydrocarbon receptor (Homo sapiens) (UniProt P35869); assay: ATG_Ahr_CIS: Attagene CIS-FACTORIAL HepG2 Assay for human Aryl Hydrocarbon Receptor (Ahr) (AID 2282930); conditions: HepG2 AhR cis-factorial reporter transcription; actives raise or lower the signal
# In short: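 Values derive from bidirectional fitting against DMSO negative control. Underlying signal: cis-element reporter mRNA in transiently transfected HepG2, harvested 24 h post-dose and measured by RT-PCR plus capillary electrophoresis.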
# [6] = ATG_AP_1_CIS: Attagene CIS-FACTORIAL HepG2 Assay for human Activator Protein 1 (AP-1) (AID 2282931); conditions: HepG2 Attagene cis-factorial AP-1 reporter mRNA; actives raise or lower the signal
# In short: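 Endogenous transcription-factor activity in human HepG2 liver cells is read through a cis-promoter reporter transcript, sampled 24 h after dosing. Detection uses RT-PCR with capillary electrophoresis; values come from bidirectional fitting relative to DMSO.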
# [7] = ATG_BRE_CIS: Attagene CIS-FACTORIAL HepG2 Assay for human Bone Morphogenetic Protein (BMP) Response Element (BRE) (AID 2282933); conditions: HepG2 BMP response element reporter, Attagene transcription factor profiling; actives raise or lower the signal
# In short: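 Read-out: reporter mRNA induction quantified by RT-PCR and capillary electrophoresis after 24 h chemical exposure of transfected HepG2 cells. Endogenous factor activity on the BMP response element; gain or loss fitted against DMSO baseline.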
# [8] = molecular target: Retinoic acid receptor alpha (Homo sapiens) (UniProt P10276); assay: ATG_DR5_RAR_CIS: Attagene CIS-FACTORIAL HepG2 Assay for human Retinoic Acid Receptor Alpha (RARE), DR5 submotif (AID 2282934); conditions: HepG2 Attagene cis-factorial RARE DR5 reporter, mRNA; actives raise or lower the signal
# In short: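 Endpoint fitted in both directions relative to DMSO as negative control. It reflects DR5 cis-element reporter mRNA induction in transiently transfected HepG2 cells, measured 24 h after dosing through RT-PCR and fluorescent capillary electrophoresis.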
# [9] = molecular target: Transcription factor E2F1 (Homo sapiens) (UniProt Q01094); assay: ATG_E2F_CIS: Attagene CIS-FACTORIAL HepG2 Assay for human E2F Transcription Factor 1 (AID 2282935); conditions: HepG2 Attagene cis-reporter, E2F reporter RNA transcripts; actives raise or lower the signal
# In short: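 HepG2 cells transiently transfected with multiplexed cis-element reporter units, dosed for 24 h. Reporter mRNA measured by RT-PCR, 6-FAM primer-extension labeling, HpaI digestion and capillary electrophoresis; bidirectional fit versus DMSO baseline.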
# [10] = ATG_E_Box_CIS: Attagene CIS-FACTORIAL HepG2 Assay for human Enhancer Box (E-box) (AID 2282936); conditions: HepG2 E-box cis-reporter transcription, actives raise or lower the signal
# In short: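 HepG2 cells transiently transfected with multiplexed cis-element reporter units sensing endogenous transcription factor activity; 24 h compound exposure. Reporter mRNA measured by RT-PCR, 6-FAM primer extension, HpaI digestion and capillary electrophoresis; bidirectional fit versus DMSO.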
# [11] = ATG_M_61_CIS: Attagene CIS-FACTORIAL HepG2 Assay for M61 Transcription Factor (Internal Marker) (AID 2282937); conditions: HepG2 Attagene CIS-FACTORIAL M61 internal marker reporter; actives raise or lower the signal
# In short: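 Cells were transfected with reporter units under cis-regulatory promoters, treated with chemicals for 24 h, then lysed for RNA. Reporter transcripts were quantified by RT-PCR and capillary electrophoresis, and activity was fitted bidirectionally against DMSO.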
# [12] = ATG_EGR_CIS: Attagene CIS-FACTORIAL HepG2 Assay for human Early Growth Response 1 (EGR1) (AID 2282938); conditions: HepG2 Attagene CIS-FACTORIAL EGR reporter mRNA; actives raise or lower the signal
# In short: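 Endogenous TF activity in HepG2 liver cells was gauged through cis-promoter reporter constructs transiently transfected. After 24 h dosing, reporter mRNA was quantified by RT-PCR and capillary electrophoresis, and curves fitted in both directions versus DMSO.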
# [13] = ATG_Ets_CIS: Attagene CIS-FACTORIAL HepG2 Assay for human Erythroblast Transformation Specific (ETS) (AID 2282941); conditions: HepG2 ETS cis-reporter transcription, actives raise or lower the signal
# In short: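 HepG2 cells transiently transfected with cis-promoter reporter transcription units were dosed for 24 h; reporter mRNA was measured by RT-PCR, 6-FAM primer extension, HpaI digestion and capillary electrophoresis, with bidirectional fitting against DMSO baseline.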
# [14] = molecular target: Hepatocyte nuclear factor 3-beta (Homo sapiens) (UniProt Q9Y261); assay: ATG_FoxA2_CIS: Attagene CIS-FACTORIAL HepG2 Assay for human Forkhead box A2 (FOXA2) (AID 2282942); conditions: HepG2 cis-reporter transcription factor activity, 24 h; actives raise or lower the signal
# In short: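 Endogenous transcription factor activity was read in HepG2 cells carrying transiently transfected cis-promoter reporter units. After 24 h dosing, reporter mRNA was quantified by RT-PCR and capillary electrophoresis, and values fitted bidirectionally versus DMSO.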
# [15] = ATG_FoxO_CIS: Attagene CIS-FACTORIAL HepG2 Assay for human Forkhead box O (FoxO) (AID 2282943); conditions: HepG2 Attagene cis-reporter, FoxO element, mRNA; actives raise or lower the signal
# In short: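 Values reflect reporter mRNA induction or loss in HepG2 cells 24 h post-dosing, fitted bidirectionally with DMSO as negative control and baseline. Detection used RT-PCR and fluorescence capillary electrophoresis.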
# [16] = ATG_GATA_CIS: Attagene CIS-FACTORIAL HepG2 Assay for human GATA Binding Protein (AID 2282944); conditions: HepG2 GATA cis-element reporter, Attagene multiplex mRNA; actives raise or lower the signal
# In short: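 Read-out: fluorescent reporter mRNA fragments resolved by capillary electrophoresis after RT-PCR. Human liver HepG2 cells carried transiently transfected cis-regulated reporter constructs; chemicals incubated 24 h; gain or loss of signal fitted relative to DMSO.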
# [17] = ATG_GLI_CIS: Attagene CIS-FACTORIAL HepG2 Assay for human Zinc Finger Protein GLI1 (AID 2282945); conditions: HepG2, Attagene cis-factorial reporter mRNA, GLI element; actives raise or lower the signal
# In short: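 HepG2 cells transiently transfected with cis-promoter multiplexed reporter units report endogenous transcription factor activity. After 24 h chemical exposure, reporter mRNA was quantified by RT-PCR, 6-FAM labelling, HpaI digestion and capillary electrophoresis, with bidirectional fitting against DMSO.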
# [18] = ATG_M_19_CIS: Attagene CIS-FACTORIAL HepG2 Assay for M19 Transcription Factor (Internal Marker) (AID 2282939); conditions: HepG2 Attagene CIS-FACTORIAL M19 internal marker reporter; actives raise or lower the signal
# In short: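 Readout: fluorescent reporter-transcript fragments by capillary electrophoresis after RT-PCR. Human HepG2 liver cells carried transfected MRTU constructs reporting endogenous transcription-factor activity; exposure 24 h. Gain or loss of signal fitted relative to DMSO.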
# [19] = ATG_AP_2_CIS: Attagene CIS-FACTORIAL HepG2 Assay for human Activator Protein 2 (AP-2) (AID 2282932); conditions: HepG2 AP-2 cis-reporter, Attagene transcription factor profiling; actives raise or lower the signal
# In short: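 HepG2 cells were transiently transfected with multiple cis-promoter reporter transcription units and dosed for 24 h. Reporter mRNA was measured by RT-PCR with capillary electrophoresis fluorescence; bidirectional fits relative to DMSO baseline.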
# Aryl hydrocarbon receptor (Homo sapiens), sequence (P35869 whole entry, looked up): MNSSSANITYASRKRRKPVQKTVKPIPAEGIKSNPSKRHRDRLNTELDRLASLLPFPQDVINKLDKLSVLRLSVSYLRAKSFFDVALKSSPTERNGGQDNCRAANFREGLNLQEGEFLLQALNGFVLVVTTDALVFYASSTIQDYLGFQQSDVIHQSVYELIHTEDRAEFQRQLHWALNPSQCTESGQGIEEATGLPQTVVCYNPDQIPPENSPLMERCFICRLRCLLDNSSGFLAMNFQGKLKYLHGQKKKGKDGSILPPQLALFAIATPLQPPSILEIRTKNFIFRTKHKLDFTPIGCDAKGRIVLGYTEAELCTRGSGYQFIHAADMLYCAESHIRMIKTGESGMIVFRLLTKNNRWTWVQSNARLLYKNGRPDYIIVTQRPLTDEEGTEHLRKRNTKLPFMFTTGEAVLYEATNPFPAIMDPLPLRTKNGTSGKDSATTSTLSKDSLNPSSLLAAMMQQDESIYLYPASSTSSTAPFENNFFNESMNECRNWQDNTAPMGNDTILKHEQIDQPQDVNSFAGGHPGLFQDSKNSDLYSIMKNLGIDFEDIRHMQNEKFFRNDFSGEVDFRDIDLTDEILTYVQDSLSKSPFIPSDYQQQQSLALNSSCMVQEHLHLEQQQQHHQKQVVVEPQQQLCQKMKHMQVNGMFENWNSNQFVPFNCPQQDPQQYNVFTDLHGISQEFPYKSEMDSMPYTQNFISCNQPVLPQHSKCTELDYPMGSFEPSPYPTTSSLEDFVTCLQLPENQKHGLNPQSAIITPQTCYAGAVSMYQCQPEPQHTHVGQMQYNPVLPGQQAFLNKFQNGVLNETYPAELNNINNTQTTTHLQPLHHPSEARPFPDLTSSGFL
# CCAAT/enhancer-binding protein beta (Homo sapiens), sequence (P17676 whole entry, looked up): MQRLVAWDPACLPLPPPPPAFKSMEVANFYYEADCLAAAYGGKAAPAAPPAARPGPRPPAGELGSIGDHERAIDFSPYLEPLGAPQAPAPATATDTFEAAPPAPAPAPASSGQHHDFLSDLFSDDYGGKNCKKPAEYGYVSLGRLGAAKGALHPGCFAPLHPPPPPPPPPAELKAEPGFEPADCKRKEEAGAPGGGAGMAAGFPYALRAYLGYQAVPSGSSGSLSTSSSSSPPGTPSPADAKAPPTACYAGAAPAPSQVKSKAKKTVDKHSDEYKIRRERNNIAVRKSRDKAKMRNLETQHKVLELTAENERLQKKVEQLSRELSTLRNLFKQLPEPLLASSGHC
# Hepatocyte nuclear factor 3-beta (Homo sapiens), sequence (Q9Y261 whole entry, looked up): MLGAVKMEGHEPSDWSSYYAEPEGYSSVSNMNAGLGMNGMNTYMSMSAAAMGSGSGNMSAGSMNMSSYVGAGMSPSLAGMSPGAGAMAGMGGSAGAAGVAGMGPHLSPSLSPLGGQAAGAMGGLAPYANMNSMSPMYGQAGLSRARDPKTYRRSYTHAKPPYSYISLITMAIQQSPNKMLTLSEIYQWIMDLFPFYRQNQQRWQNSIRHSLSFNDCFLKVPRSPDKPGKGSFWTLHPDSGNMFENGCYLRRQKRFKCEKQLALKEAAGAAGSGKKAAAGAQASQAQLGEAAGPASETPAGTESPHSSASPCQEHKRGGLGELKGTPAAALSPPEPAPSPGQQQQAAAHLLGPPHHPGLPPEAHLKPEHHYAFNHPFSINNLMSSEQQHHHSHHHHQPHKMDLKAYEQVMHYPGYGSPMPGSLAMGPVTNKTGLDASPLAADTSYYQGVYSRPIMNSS
# Transcription factor E2F1 (Homo sapiens), sequence (Q01094 whole entry, looked up): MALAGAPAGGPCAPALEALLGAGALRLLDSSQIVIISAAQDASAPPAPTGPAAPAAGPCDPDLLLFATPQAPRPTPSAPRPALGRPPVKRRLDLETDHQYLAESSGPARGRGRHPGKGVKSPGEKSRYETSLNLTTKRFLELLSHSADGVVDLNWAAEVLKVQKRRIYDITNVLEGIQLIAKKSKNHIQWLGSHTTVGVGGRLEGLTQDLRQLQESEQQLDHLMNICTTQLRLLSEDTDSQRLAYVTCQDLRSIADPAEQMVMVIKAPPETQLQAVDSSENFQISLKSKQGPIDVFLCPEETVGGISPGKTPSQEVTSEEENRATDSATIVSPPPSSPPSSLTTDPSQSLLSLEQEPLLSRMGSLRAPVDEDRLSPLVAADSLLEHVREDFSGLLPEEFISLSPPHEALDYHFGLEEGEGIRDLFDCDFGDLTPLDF
# Retinoic acid receptor alpha (Homo sapiens), sequence (P10276 whole entry, looked up): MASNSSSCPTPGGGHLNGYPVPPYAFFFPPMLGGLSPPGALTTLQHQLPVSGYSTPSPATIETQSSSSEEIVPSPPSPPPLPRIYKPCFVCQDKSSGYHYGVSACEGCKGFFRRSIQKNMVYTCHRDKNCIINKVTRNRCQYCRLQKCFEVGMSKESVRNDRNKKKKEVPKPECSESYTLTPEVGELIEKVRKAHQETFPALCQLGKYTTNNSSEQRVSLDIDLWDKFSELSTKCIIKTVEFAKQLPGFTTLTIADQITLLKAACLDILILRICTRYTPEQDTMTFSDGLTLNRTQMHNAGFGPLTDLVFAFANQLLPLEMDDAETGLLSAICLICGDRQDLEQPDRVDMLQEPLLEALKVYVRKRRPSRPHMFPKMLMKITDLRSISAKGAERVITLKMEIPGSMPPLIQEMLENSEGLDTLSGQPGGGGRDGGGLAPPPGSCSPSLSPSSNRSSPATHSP
smiles,measurement,setting,value
OC[C@H]1O[C@@H]2O[C@H]3[C@H](O)[C@@H](O)[C@@H](O[C@H]4[C@H](O)[C@@H](O)[C@@H](O[C@H]5[C@H](O)[C@@H](O)[C@@H](O[C@H]6[C@H](O)[C@@H](O)[C@@H](O[C@H]7[C@H](O)[C@@H](O)[C@@H](O[C@H]8[C@H](O)[C@@H](O)[C@@H](O[C@H]9[C@H](O)[C@@H](O)[C@@H](O[C@H]1[C@H](O)[C@H]2O)O[C@@H]9CO)O[C@@H]8CO)O[C@@H]7CO)O[C@@H]6CO)O[C@@H]5CO)O[C@@H]4CO)O[C@@H]3CO,outcome,[1],inactive
same,outcome,[2],inactive
same,outcome,[3],inactive
same,outcome,[4],inactive
same,outcome,[5],inactive
same,outcome,[6],inactive
same,outcome,[7],inactive
same,outcome,[8],inactive
same,outcome,[9],inactive
same,outcome,[10],inactive
same,outcome,[11],inactive
same,outcome,[12],inactive
same,outcome,[13],inactive
same,outcome,[14],inactive
same,outcome,[15],inactive
same,outcome,[16],inactive
same,outcome,[17],inactive
CCC(C)c1cc([N+](=O)[O-])cc([N+](=O)[O-])c1OC(=O)OC(C)C (stereo not drawn),outcome,[1],inactive
same,AC50,[2],49.1 µM (active)
same,outcome,[3],inactive
same,outcome,[4],inactive
same,outcome,[5],inactive
same,AC50,[6],25.8 µM (active)
same,outcome,[8],inactive
same,outcome,[9],inactive
same,AC50,[10],100 µM (active)
same,outcome,[11],inactive
same,AC50,[12],26.5 µM (active)
same,outcome,[18],inactive
same,AC50,[13],26.1 µM (active)
same,AC50,[14],62.6 µM (active)
same,AC50,[15],164 µM (active)
same,AC50,[17],27.1 µM (active)
NCC1CCCC(CN)C1 (stereo not drawn),outcome,[1],inactive
same,outcome,[2],inactive
same,outcome,[3],inactive
same,outcome,[4],inactive
same,outcome,[5],inactive
same,outcome,[6],inactive
same,outcome,[7],inactive
same,outcome,[8],inactive
same,outcome,[9],inactive
same,outcome,[10],inactive
same,outcome,[11],inactive
same,outcome,[12],inactive
same,outcome,[18],inactive
same,outcome,[13],inactive
same,outcome,[14],inactive
same,outcome,[15],inactive
same,outcome,[17],inactive
CN(C)c1cccc(O)c1,outcome,[1],inactive
same,outcome,[2],inactive
same,outcome,[3],inactive
same,outcome,[4],inactive
same,AC50,[5],7.57 µM (active)
same,outcome,[19],inactive
same,outcome,[7],inactive
same,outcome,[8],inactive
same,outcome,[9],inactive
same,outcome,[10],inactive
same,outcome,[11],inactive
same,outcome,[12],inactive
same,outcome,[18],inactive
same,outcome,[13],inactive
same,outcome,[14],inactive
same,outcome,[15],inactive
same,outcome,[16],inactive
same,outcome,[17],inactive

# Source: PubChem BioAssay (EPA / NIEHS)
